Bioassay records: PubChem, several laboratories
A selection: hits, their analogues and other compounds. The true share with any hit is near 4.9%.
dFosB act: mouse delta FosB homodimer activation | P13346 | purified delta FosB, TAMRA-CDK5 oligo fluorescence polarization; percent of positive-control signal above neutral wells | activation, % at 25 µM | 0.99% of 340,000 active | AID 493131;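 active = mean activation above about 17%, with every replicate also reaching it, limit read from the data, passing the limit was not always enough; inconclusive = only one of the two conditions met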
Target sequence (P13346 whole entry, looked up): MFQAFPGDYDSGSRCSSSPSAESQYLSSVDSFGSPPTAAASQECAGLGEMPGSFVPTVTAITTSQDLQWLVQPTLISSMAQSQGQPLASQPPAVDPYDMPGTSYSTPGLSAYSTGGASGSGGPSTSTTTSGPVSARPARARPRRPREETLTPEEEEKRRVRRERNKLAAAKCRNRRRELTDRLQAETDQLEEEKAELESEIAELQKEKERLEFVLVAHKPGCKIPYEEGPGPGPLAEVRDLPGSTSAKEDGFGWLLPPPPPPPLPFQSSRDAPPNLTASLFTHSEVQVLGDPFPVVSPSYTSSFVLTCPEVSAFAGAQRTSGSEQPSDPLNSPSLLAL
HSF1 inhib: HSF1 inhibition. NIH3T3-HGL HSE-luciferase, MG132-induced, luminescence 8 h; stronger effect = lower value. activity change, negative = inhibition, % at 7.5 µM (by protocol). 0.77% of 300,000 active;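 active = more than half of replicate wells show activity change below -50%, luminescence cut by over half; inconclusive = some wells, but at most half, below -50%; inactive = no replicate well below -50%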;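 note: luciferase reports HSF-1 transcriptional activity via heat shock element; 0% = median of DMSO wells and -100% = zero luminescence signal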
MPTP inh: blocks calcium-induced mitochondrial swelling. isolated mouse mitochondria, Ca2+ swelling absorbance, 30 min. inhibition, % at 10 µM. 1.4% of 360,000 active. AID 602449;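 active = inhibition of 50% or more, scaled per plate between neutral and stimulator controls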;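 note: 0% = DMSO wells given calcium and 100% = 1 mM EGTA wells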
HSP90 inh: HSP90 refolding inhibition in rabbit reticulocyte lysate. luciferase refolding luminescence, 3 h. inhibition, % at 5.6 µM. 0.91% of 290,000 active. AID 1789;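 active = inhibition above the screen-wide mean plus 3 SD, computed separately per campaign, cut at about 16% in these data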;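 note: 0% = DMSO wells and 100% = 60 µM geldanamycin wells; inhibitors lower the luminescence because luciferase stays unfolded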
HSF1 activator: increases HSF-1 driven luciferase reporter signal | NIH3T3-HGL HSF-1 luciferase reporter, MG132, 8 h; 100% = twice DMSO control signal | activation, % at 9 µM | AID 504408 | 1.7% of 300,000 active;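 active = mean replicate activation of at least 50% with a set share of replicates each reaching 50%; inconclusive = only one of those two conditions met; inactive = mean below 50% and too few replicates reaching it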;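 note: 0% = median of the neutral control wells and 100% = twice that signal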
Platelet DG rel: platelet dense granule release activity; human platelet-rich plasma, SFLLRN dense granule ATP release, luminescence; inhibition, %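 (compounds screened at 7.5 µM in platelet-rich plasma)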; 0.22% of 300,000 active; AID 1663;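 active = mean replicate score, as percent of positive control, at or above 50; inconclusive = mean below 50 but at least one replicate at or above 50; inactive = mean and every replicate below 50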
HSP90 confirm: confirmation of HSP90 inhibitors. shares compounds with HSP90 inh. rabbit reticulocyte lysate, luciferase refolding luminescence, 3 h. inhibition, % at 5.9 µM. 64% of 2,300 active; in the data active = inhibition above about 18%;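 note: 0% = vehicle wells and 100% = reference inhibitor wells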
FLuc counter: counter-screen for HSP90 inhibitors: inhibitors of firefly luciferase. purified native firefly luciferase, luminescence. shares compounds with HSP90 inh. 48% of 2,300 active. inhibition, % at 5.9 µM;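 active = inhibition above the mean inhibition of all tested sample wells plus 3 SD, cut at about 10% in these data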;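 note: 0% = DMSO with luciferase and 100% = wells lacking luciferase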
The depositor's hits bear a star; ? = inconclusive; . = not tested or not shown.

SMILES	dFosB act	HSF1 inhib	MPTP inh	HSP90 inh	HSF1 activator	Platelet DG rel	HSP90 confirm	FLuc counter
COc1ccc(CC(=O)Nc2ccc(-c3csc(C)n3)cc2)cc1	1	4	-5	2	40	0	.	.
COc1cccc(NC(=O)C(C)(C)C)c1	8	.	-1	.	.	.	.	.
Cc1oc(C(=O)O)cc1COc1ccc2c3c(c(=O)oc2c1)CCC3	-4	2	1	19*	22	3	8	-15
N/C(=N\NC(=O)Nc1ccc(Cl)cc1)c1ccccn1	-6	4	3	24*	-11	-1	-4	-16
COc1ccccc1NS(=O)(=O)c1cccc(NC(=O)NCCCl)c1	-3	-7	6	-5	-27	3	.	.
C/C(=N/NC(=O)c1cccc(N2CCCC2=O)c1)c1ccncc1	-1	2	0	2	-3	1	.	.
Cc1nc(NC(=O)c2cccc(Cl)c2)sc1C(=O)N1CCCCC1	-9	-1	0	34*	-3	-10	48*	-16
O=C(Nc1cccc2nsnc12)c1ccc(-c2cccc(Cl)c2)o1	-13	.	1	17*	.	.	2	-9
O=C(O)Cc1coc2cc3c(cc12)CCC3	-6	-7	0	5	-5	7	.	.
Cc1ccc2nc(-c3cc(-c4ccccc4)no3)cn2c1	4	2	1	25*	9	0	69*	58*
COc1cccc(OC)c1C(=O)Nc1ccncc1	0	-8	0	.	3	-5	.	.
CC(C)c1ccc(-n2cccc2/C=C2/C(=N)N3C=CSC3=NC2=O)cc1	-17	-8	2	32*	-9	-1	22*	3
CC1Cc2cc(/C(O)=C3/C(=O)C(=O)N(Cc4ccco4)C3c3cccs3)ccc2O1 (configuration not stated)	-10	-42	3	36*	-45	1	1	1
CCOC(=O)Nc1cc(C(=O)OCC)c(C)nc1C	-7	6	-6	27*	22	23	3	-3
CCN1CCN(Cc2ccc(NC(=O)Nc3ccccc3)cc2)CC1	-4	-42	1	20*	-49	11	29*	9
COCCNc1nc2cc(-c3ccccc3)sc2c(=O)n1C	.	.	1	.	.	.	.	.
CC(C)c1ccc(S(=O)(=O)N2CCN(C(=O)C3CC3C)CC2)cc1 (configuration not stated)	-9	3	0	.	-1	15	.	.
Cc1ccc2cc(CCNC(=O)c3ccc(S(=O)(=O)N4CCCCC4)cc3)c(=O)[nH]c2c1	-5	3	3	35*	12	-5	0	-4
O=c1nc(N/N=C/C=C/c2ccccc2)cn[nH]1	0	-2	3	23*	2	39	78*	65*
O=C(Cn1ncc2c([nH]c3ccccc32)c1=O)NCC1CCN(Cc2ccccc2F)CC1	-1	-1	2	0	-1	-2	.	.
CSc1ccc(/C=C/C(=O)Nc2ccccc2)cc1	1	.	2	23*	.	.	71*	67*
CCOc1ccc2nc(NC(=O)c3ccco3)sc2c1	-3	14	-1	39*	28	50*	51*	45*
Cc1nn(CC(=O)NCCCN2CCCC2=O)c(C)c1[N+](=O)[O-]	.	.	0	.	.	.	.	.
CC(=O)c1cn(CC(=O)Nc2cccc(C)c2C)c2ccccc12	-7	-5	1	1	21	-6	.	.
C/C(=N\Nc1ccc(Cl)c(C(=O)O)c1)c1ccc(Br)s1	-4	8	1	22*	-3	7	1	-10
SMILES	dFosB act	HSF1 inhib	MPTP inh	HSP90 inh	HSF1 activator	Platelet DG rel	HSP90 confirm	FLuc counter
O=C(Nc1ccc(NC(=O)c2ccco2)cc1)c1ccc2c(c1)OCO2	-6	-2	-4	1	6	2	.	.
CCOC(=O)CN1C(=O)S/C(=C/C=C/c2ccc(N(C)C)cc2)C1=O	2	-7	3	39*	7	-1	-5	-25
COc1ccc(C(=O)Oc2ccc(/C=N/Nc3ccc(Cl)c(C(=O)O)c3)cc2OC)cc1	-10	3	-1	46*	11	0	66*	-2
COc1ccc(C(=O)N/C(N)=N/c2nc3ccccc3o2)cc1	-9	21	3	0	32	-4	.	.
CCC(C)c1ccc(NC(=O)c2cccs2)cc1 (configuration not stated)	-2	17	4	17*	?	6	24*	6
COc1ccc2c(c1)CCc1c(C(=O)NC3CCCCC3)noc1-2	-1	23	2	-2	45	-3	.	.
Cc1cc(C)n2nc(C(=O)OCC(=O)NCc3ccc(F)cc3)nc2n1	-7	.	-1	.	.	.	.	.
CCN(CC(=O)NCc1cccs1)c1ccc(S(=O)(=O)N2CCN(C)CC2)cn1	-1	2	1	0	-4	8	.	.
Cc1ccccc1NC1=C/C(=N\S(=O)(=O)c2ccc(C(=O)O)cc2)c2ccccc2C1=O	-10	-9	7	98*	-1	-2	96*	-11
COc1ccc2nc(C)cc(N/N=C/c3cccc(OC)c3O)c2c1	-119	29	2	-2	33	-23	.	.
CCCCn1c(N)c(N(CCOC)C(=O)c2ccc(-c3ccc(C(C)=O)cc3)o2)c(=O)[nH]c1=O	-11	-6	-2	.	4	1	.	.
O=S(N1CCCCC1)C12CC3CC(CC(C3)C1)C2 (configuration not stated)	-6	-6	0	40*	-5	-3	-3	-6
COc1ccc(/C=N/NC(=S)Nc2ccccc2[N+](=O)[O-])cc1O	-7	-3	0	51*	-9	2	53*	11*
COc1ccc(C(=O)c2coc3ccc(O)c(CN4CCOCC4)c23)cc1	-2	1	0	4	6	6	.	.
CCOC(=O)c1nn(-c2ccccc2)c2nnc(Cc3ccc(C)cc3)c(=O)n12	2	-10	0	3	-10	3	.	.
CC(=O)N1CCN(C2c3cccc4cccc(c34)C2NS(=O)(=O)c2ccccc2)CC1 (configuration not stated)	1	16	-1	-1	22	-3	.	.
O=C(CSC(=S)N1CCCC1)c1ccccc1	0	24	-1	19*	55*	5	43*	44*
COc1cccc(NC(=O)CN2C(=O)c3cccnc3Oc3ccc(Cl)cc32)c1	-19	12	0	-3	36	-2	.	.
CC(=O)N1c2ccc(S(=O)(=O)N3CCCCC3)cc2CC1C(=O)NCc1ccccc1C (configuration not stated)	-8	20	-1	-2	31	-9	.	.
COc1ccc(C(=O)O/N=C(\N)c2ccccn2)c(OC)c1	-8	-8	1	43*	1	40	11	3
COc1ccc(/C=C/c2nc3ccccc3c(=O)o2)cc1	-7	-59*	-1	79*	-66	33	87*	14*
